In all, about 8,300 sequences were measured (“log2 fold change of degron read counts, EGFP-low vs EGFP+ sorted cells (limma voom), compound-induced degradation”: median about -1.1, highest 2% from about 3.2 on). For the sample, the highest values were picked, then their nearest neighbours and some sequences at random.
Target: T1, CRBN, Q96SW2
T1 chain: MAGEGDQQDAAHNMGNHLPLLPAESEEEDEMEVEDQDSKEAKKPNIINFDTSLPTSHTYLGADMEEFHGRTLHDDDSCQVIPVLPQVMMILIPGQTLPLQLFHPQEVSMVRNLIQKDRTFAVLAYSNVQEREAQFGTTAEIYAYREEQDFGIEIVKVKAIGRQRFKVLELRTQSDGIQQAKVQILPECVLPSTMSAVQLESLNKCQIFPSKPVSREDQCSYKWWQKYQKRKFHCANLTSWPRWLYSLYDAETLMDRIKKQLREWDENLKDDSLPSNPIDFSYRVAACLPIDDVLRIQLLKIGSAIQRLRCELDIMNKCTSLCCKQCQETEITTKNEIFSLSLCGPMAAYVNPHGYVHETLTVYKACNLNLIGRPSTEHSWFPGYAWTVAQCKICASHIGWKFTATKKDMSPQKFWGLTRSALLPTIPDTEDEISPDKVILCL
Test: log2 fold change of degron read counts, EGFP-low vs EGFP+ sorted cells (limma voom), compound-induced degradation; higher = more compound-induced degradation of the degron-EGFP fusion; degrons are variants of IKZF1/3 zinc finger 2; compound dose not given here
Conditions: Jurkat, 18 h

[1] = compound: compound 19 (5-tert-butyl-thalidomide)
[2] = compound: compound 22 (5-morpholino-thalidomide)
[3] = compound: compound 33 (diphenyl IMiD analogue)
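Further: pooled lentiviral library of zinc finger degron-EGFP fusions in mCherry-positive Jurkat cells, FACS-sorted after compound exposure, with degron abundance counted by next-generation sequencing.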

B1: 46L_47D_49P_50I_52G_53F_54W_55C_67L_, Q9UKT9 (peptide)
chain: LDCPICGFWCTQKGNLLRHIKL
log2 fold change of degron read counts [1]: -0.559
log2 fold change of degron read counts [2]: -0.625
log2 fold change of degron read counts [3]: 0.68
log2 fold change of degron read counts (compound: thalidomide): 1.33

B2: 46F_47A_49P_50V_52G_53A_54V_55F_67L_, Q9UKT9 (peptide)
chain: FACPVCGAVFTQKGNLLRHIKL
log2 fold change of degron read counts [1]: 3.09
log2 fold change of degron read counts [2]: 1.74
log2 fold change of degron read counts [3]: 1.78
log2 fold change of degron read counts (compound: thalidomide): 0.502

B3: 46F_47Y_49P_50Q_52G_53A_54M_55F_67L_, Q9UKT9 (peptide)
chain: FYCPQCGAMFTQKGNLLRHIKL
log2 fold change of degron read counts [1]: 0.518
log2 fold change of degron read counts [2]: 0.45
log2 fold change of degron read counts [3]: 0.601
log2 fold change of degron read counts (compound: thalidomide): -1.06

B4: 46F_47C_49N_50V_52G_53A_54W_55F_67L_, Q9UKT9 (peptide)
chain: FCCNVCGAWFTQKGNLLRHIKL
log2 fold change of degron read counts [1]: -1.92
log2 fold change of degron read counts [2]: -1.43
log2 fold change of degron read counts [3]: -1.27
log2 fold change of degron read counts (compound: thalidomide): -1.34

B5: 46F_47I_49E_50V_52G_53A_54D_55F_67L_, Q9UKT9 (peptide)
chain: FICEVCGADFTQKGNLLRHIKL
log2 fold change of degron read counts [1]: -2.24
log2 fold change of degron read counts [2]: -0.906
log2 fold change of degron read counts [3]: -0.571
log2 fold change of degron read counts (compound: thalidomide): 0.184

B6: 46F_47T_49D_50V_52G_53A_54M_55F_67L_, Q9UKT9 (peptide)
chain: FTCDVCGAMFTQKGNLLRHIKL
log2 fold change of degron read counts [1]: -1.4
log2 fold change of degron read counts [2]: -0.892
log2 fold change of degron read counts [3]: -0.371
log2 fold change of degron read counts (compound: thalidomide): -0.84

B7: 46L_47S_49N_50Q_52G_53F_54V_55C_67L_, Q9UKT9 (peptide)
chain: LSCNQCGFVCTQKGNLLRHIKL
log2 fold change of degron read counts [1]: -2.24
log2 fold change of degron read counts [2]: -2.61
log2 fold change of degron read counts [3]: -2
log2 fold change of degron read counts (compound: thalidomide): -2.24

B8: 46F_47F_49P_50V_52G_53A_54C_55F_67L_, Q9UKT9 (peptide)
chain: FFCPVCGACFTQKGNLLRHIKL
log2 fold change of degron read counts [1]: 3
log2 fold change of degron read counts [2]: 3.34
log2 fold change of degron read counts [3]: 2.16
log2 fold change of degron read counts (compound: thalidomide): 1.3

B9: 46F_47M_49P_50V_52G_53A_54C_55F_67L_, Q9UKT9 (peptide)
chain: FMCPVCGACFTQKGNLLRHIKL
log2 fold change of degron read counts [1]: -0.624
log2 fold change of degron read counts [2]: 0.321
log2 fold change of degron read counts [3]: 2.31
log2 fold change of degron read counts (compound: thalidomide): 0.962

B10: 46F_47S_49P_50V_52G_53A_54C_55F_67L_, Q9UKT9 (peptide)
chain: FSCPVCGACFTQKGNLLRHIKL
log2 fold change of degron read counts [1]: 2.64
log2 fold change of degron read counts [2]: 1.8
log2 fold change of degron read counts [3]: 2.73
log2 fold change of degron read counts (compound: thalidomide): 1.07

B11: 46F_47V_49P_50V_52G_53A_54C_55F_67L_, Q9UKT9 (peptide)
chain: FVCPVCGACFTQKGNLLRHIKL
log2 fold change of degron read counts [1]: -0.46
log2 fold change of degron read counts [2]: 1.87
log2 fold change of degron read counts [3]: 2.08
log2 fold change of degron read counts (compound: thalidomide): 2.53

B12: 46F_47H_49D_50V_52G_53A_54C_55F_67L_, Q9UKT9 (peptide)
chain: FHCDVCGACFTQKGNLLRHIKL
log2 fold change of degron read counts [1]: 0.383
log2 fold change of degron read counts [2]: 0.3
log2 fold change of degron read counts [3]: -1.01
log2 fold change of degron read counts (compound: thalidomide): -2.43

B13: 46F_47A_49P_50V_52G_53A_54C_55F_67L_, Q9UKT9 (peptide)
chain: FACPVCGACFTQKGNLLRHIKL
log2 fold change of degron read counts [1]: 3.39
log2 fold change of degron read counts [2]: 1.64
log2 fold change of degron read counts [3]: 1.85
log2 fold change of degron read counts (compound: thalidomide): 0.646

B14: 46F_47G_49P_50V_52G_53A_54C_55F_67L_, Q9UKT9 (peptide)
chain: FGCPVCGACFTQKGNLLRHIKL
log2 fold change of degron read counts [1]: 3.88
log2 fold change of degron read counts [2]: 3.16
log2 fold change of degron read counts [3]: 2.81
log2 fold change of degron read counts (compound: thalidomide): 1.1

B15: 46F_47V_49D_50V_52G_53A_54C_55F_67L_, Q9UKT9 (peptide)
chain: FVCDVCGACFTQKGNLLRHIKL
log2 fold change of degron read counts [1]: -1.45
log2 fold change of degron read counts [2]: -0.0454
log2 fold change of degron read counts [3]: 0.676
log2 fold change of degron read counts (compound: thalidomide): 0.186

B16: 46F_47D_49P_50V_52G_53A_54C_55F_67L_, Q9UKT9 (peptide)
chain: FDCPVCGACFTQKGNLLRHIKL
log2 fold change of degron read counts [1]: 1.39
log2 fold change of degron read counts [2]: -0.358
log2 fold change of degron read counts [3]: 1.46
log2 fold change of degron read counts (compound: thalidomide): 1.34

B17: 46F_47R_49P_50V_52G_53A_54C_55F_67L_, Q9UKT9 (peptide)
chain: FRCPVCGACFTQKGNLLRHIKL
log2 fold change of degron read counts [1]: -0.619
log2 fold change of degron read counts [2]: 0.101
log2 fold change of degron read counts [3]: 1.52
log2 fold change of degron read counts (compound: thalidomide): 0.981

B18: 46F_47C_49P_50V_52G_53A_54C_55F_67L_, Q9UKT9 (peptide)
chain: FCCPVCGACFTQKGNLLRHIKL
log2 fold change of degron read counts [1]: 2.37
log2 fold change of degron read counts [2]: 1.98
log2 fold change of degron read counts [3]: 2.99
log2 fold change of degron read counts (compound: thalidomide): 2.06

B19: 46F_47W_49D_50V_52G_53A_54C_55F_67L_, Q9UKT9 (peptide)
chain: FWCDVCGACFTQKGNLLRHIKL
log2 fold change of degron read counts [1]: 2.78
log2 fold change of degron read counts [2]: 3.47
log2 fold change of degron read counts [3]: 1.12
log2 fold change of degron read counts (compound: thalidomide): -0.931
